Measured values reported in PubChem BioAssay AID1159580 (chemical genetic matrix, 2015).
“And” between values parts separate entries of the source, which are not always exact repeats. Equal values may be shown once. About 2,000 (36%) of roughly 5,500 compounds were called active. Not shown: some 18% with an inconclusive outcome. No stated cut-off is given here; in the data, active means normalized growth mostly below about 0.91 (no sharp cut-off); inconclusive means no clear call, values can overlap the other calls; inactive means mostly above about 0.92. This is one part of the list.

Test: chemical genetic growth profiling, strain panel (AID 1159580);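 further: tested at 20 µM; growth read once vehicle control cultures reached saturation at 30 °C; 1 = growth at the plate median or of vehicle wells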
Conditions: S. cerevisiae deletion strains, growth OD

Measured: normalized growth

CC(=O)Oc1cc(-c2coc3cc(OC(C)=O)c(OC(C)=O)c(OC(C)=O)c3c2=O)cc(OC(C)=O)c1OC(C)=O
inactive: locus YAL030W, strain snc1, stronger effect = lower value 0.969 | locus YBR009C, strain hhf1, stronger effect = lower value 0.934 | locus YBR021W, strain FUR4, stronger effect = lower value 0.854 | locus YBR171W, strain sec66, stronger effect = lower value 0.936 | locus YBR279W, strain paf1, stronger effect = lower value 0.937 | locus YCL011C, strain gbp2, stronger effect = lower value 0.93 | locus YCL016C, strain dcc1, stronger effect = lower value 0.948 | locus YCL069W, strain vba3, stronger effect = lower value 0.96 | locus YCR088W, strain abp1, stronger effect = lower value 0.977 | locus YDL005C, strain med2, stronger effect = lower value 0.985 | locus YDL040C, strain nat1, stronger effect = lower value 0.987 | locus YDL185W, strain tfp1, stronger effect = lower value 0.978 | locus YDR001C, strain nth1, stronger effect = lower value 0.977 | locus YDR159W, strain sac3, stronger effect = lower value 0.863 | locus YDR195W, strain ref2 0.947 | locus YDR318W, strain mcm21, stronger effect = lower value 0.967 | locus YDR388W, stronger effect = lower value 0.978 | locus YDR392W, strain spt3, stronger effect = lower value 0.938 | locus YEL061C, strain CIN8 (second series), stronger effect = lower value 0.946 | locus YER016W, strain bim1, stronger effect = lower value 0.972 | locus YER110C, stronger effect = lower value 1.05 | locus YER155C, strain BEM2 (second series), stronger effect = lower value 0.906 | locus YER167W, strain BCK2, stronger effect = lower value 0.949 | locus YGL078C, strain dbp3, stronger effect = lower value 1.01 | locus YGL167C, strain pmr1, stronger effect = lower value 0.956 | locus YGL227W, strain vid30, stronger effect = lower value 0.996 | locus YGL240W, strain doc1, stronger effect = lower value 0.975 | locus YGR252W, strain gcn5, stronger effect = lower value 0.873 | locus YHR013C, strain ard1, stronger effect = lower value 0.877 | locus YHR030C, strain SLT2, stronger effect = lower value 1.05 | locus YHR079C, strain IRE1, stronger effect = lower value 1.07 | locus YHR094C, strain hxt1, stronger effect = lower value 1.03 | locus YIL125W, strain kgd1, stronger effect = lower value 1.03 | locus YIR030C, strain dcg1, stronger effect = lower value 0.974 | locus YJL092W, strain hpr5, stronger effect = lower value 0.964 | locus YJL095W, strain BCK1 (second series), stronger effect = lower value 0.945 | locus YJL115W, strain asf1, stronger effect = lower value 0.978 | locus YJL129C, strain trk1, stronger effect = lower value 0.942 | locus YJL134W, strain LCB3, stronger effect = lower value 0.936 | locus YJL154C, strain vps35, stronger effect = lower value 0.978 | locus YJL166W, strain qcr8, stronger effect = lower value 0.906 | locus YJL168C, strain set2, stronger effect = lower value 1.01 | locus YJL187C, strain SWE1, stronger effect = lower value 0.945 | locus YJR066W, strain TOR1, stronger effect = lower value 0.971
0.179 (active) and 1.03 (inactive): locus YJL095W, strain BCK1, stronger effect = lower value
active: locus YAL013W, strain DEP1, stronger effect = lower value 0.67 | locus YAL021C, strain ccr4, stronger effect = lower value 0.81 | locus YAL026C, strain drs2, stronger effect = lower value 0.836 | locus YBL061C, strain skt5, stronger effect = lower value 0.919 | locus YBR023C, strain chs3, stronger effect = lower value 0.841 | locus YBR229C, strain ROT2, stronger effect = lower value 0.89 | locus YBR231C, strain swc5, stronger effect = lower value 0.772 | locus YCL029C, strain bik1, stronger effect = lower value 0.674 | locus YDL035C, strain GPR1, stronger effect = lower value 0.83 | locus YDL074C, strain BRE1, stronger effect = lower value 0.643 | locus YDL101C, strain DUN1, stronger effect = lower value 0.438 | locus YDL192W, strain arf1, stronger effect = lower value 0.899 | locus YDR069C, strain doa4, stronger effect = lower value 0.752 | locus YDR101C, strain arx1, stronger effect = lower value 0.827 | locus YDR137W, strain rgp1, stronger effect = lower value 0.795 | locus YDR162C, strain NBP2, stronger effect = lower value 0.717 | locus YDR297W, strain sur2, stronger effect = lower value 0.914 | locus YDR334W, strain swr1, stronger effect = lower value 0.834 | locus YDR335W, strain msn5, stronger effect = lower value 0.851 | locus YDR502C, strain sam2, stronger effect = lower value 0.898 | locus YEL003W, strain gim4, stronger effect = lower value 0.877 | locus YEL037C, strain rad23, stronger effect = lower value 0.88 | locus YER015W, strain faa2, stronger effect = lower value 0.894 | locus YER111C, strain swi4, stronger effect = lower value 0.469 | locus YER155C, strain BEM2, stronger effect = lower value 0.913 | locus YFR010W, strain ubp6, stronger effect = lower value 0.881 | locus YGL086W, strain mad1, stronger effect = lower value 0.887 | locus YGL173C, strain kem1, stronger effect = lower value 0.85 | locus YGL248W, strain PDE1, stronger effect = lower value 0.845 | locus YGL253W, strain hxk2, stronger effect = lower value 0.862 | locus YGR135W, strain pre9, stronger effect = lower value 0.871 | locus YGR229C, strain SMI1, stronger effect = lower value 0.302 | locus YHR027C, strain rpn1, stronger effect = lower value 0.885 | locus YHR079C, strain IRE1 (second series), stronger effect = lower value 0.794 | locus YHR129C, strain ARP1, stronger effect = lower value 0.844 | locus YHR142W, strain chs7, stronger effect = lower value 0.82 | locus YHR200W, strain rpn10, stronger effect = lower value 0.914 | locus YIL066C, strain RNR3, stronger effect = lower value 0.834 | locus YIL073C, strain SPO22, stronger effect = lower value 0.602 | locus YJL164C, strain tpk1, stronger effect = lower value 0.893 | locus YJL187C, strain SWE1 (second series), stronger effect = lower value 0.273
